From PubChem BioAssay (Tox21)
Records with an inconclusive call do not appear. Values without a mark were called inactive. Active and inactive are the calls of the source. Calls come from the whole dose curve; as a rule, active = well fitted inhibition curve with a large enough effect in the repeat runs; inconclusive = weak or mixed curves, or effect the other way; inactive = no such curve, though single readings can be large or run the other way.
% is set by controls: 0 for no effect and ±100 for the full control effect.

These molecules were tested against Androgen receptor (Homo sapiens) (UniProt P10275) (assay: qHTS assay to identify small molecule antagonists of the androgen receptor (AR) signaling pathway using the MDA cell line (AID 743042; note: nearly all actives have a fitted effect of over 55% in size)). Details: MDA-kb2 AR-luc, MMTV luciferase, R1881 antagonist, 16 h; series mostly up to 70.3 µM; activity change, negative = inhibition: at the top concentration.
Androgen receptor (Homo sapiens), sequence (P10275 whole entry, looked up): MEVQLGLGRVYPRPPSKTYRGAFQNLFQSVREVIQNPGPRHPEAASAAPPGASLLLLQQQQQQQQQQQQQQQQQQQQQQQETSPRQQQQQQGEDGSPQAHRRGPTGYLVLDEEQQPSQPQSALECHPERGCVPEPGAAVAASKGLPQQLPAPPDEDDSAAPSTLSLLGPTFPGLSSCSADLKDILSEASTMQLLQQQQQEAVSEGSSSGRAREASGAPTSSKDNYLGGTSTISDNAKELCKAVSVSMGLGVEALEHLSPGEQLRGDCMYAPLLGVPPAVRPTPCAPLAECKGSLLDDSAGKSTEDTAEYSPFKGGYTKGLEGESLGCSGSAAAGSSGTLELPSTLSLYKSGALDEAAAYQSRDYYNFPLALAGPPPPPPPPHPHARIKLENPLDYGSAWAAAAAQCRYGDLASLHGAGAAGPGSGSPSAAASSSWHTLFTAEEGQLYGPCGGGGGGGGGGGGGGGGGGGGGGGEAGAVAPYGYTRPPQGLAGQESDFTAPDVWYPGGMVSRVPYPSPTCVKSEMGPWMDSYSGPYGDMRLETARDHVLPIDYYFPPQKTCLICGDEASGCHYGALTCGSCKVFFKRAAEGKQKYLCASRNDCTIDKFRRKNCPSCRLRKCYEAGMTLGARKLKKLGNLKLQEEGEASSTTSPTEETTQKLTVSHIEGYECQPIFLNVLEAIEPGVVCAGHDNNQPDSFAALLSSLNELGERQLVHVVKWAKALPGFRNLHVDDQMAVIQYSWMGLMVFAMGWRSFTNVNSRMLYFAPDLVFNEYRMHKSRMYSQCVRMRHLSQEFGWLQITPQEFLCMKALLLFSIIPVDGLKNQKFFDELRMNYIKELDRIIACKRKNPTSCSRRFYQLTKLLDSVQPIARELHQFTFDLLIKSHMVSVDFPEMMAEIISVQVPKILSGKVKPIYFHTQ
Text: U.S. Tox21 Program National Center for Advancing Translational Sciences [NCATS] NIH Chemical Genomics Center [NCGC] U.S. Environmental Protection Agency [EPA] National Institutes of Environmental Health Sciences [NIEHS] National Toxicology Program [NTP] U.S. Food and Drug Administration [FDA] Tox21 Assay Overview: Androgen receptor (AR), a nuclear hormone receptor, plays a critical role in AR-dependent prostate cancer and other androgen related diseases. Endocrine disrupting chemicals (EDCs) and their interactions with steroid hormone receptors like AR may cause disruption of normal endocrine function as well as interfere with metabolic homeostasis, reproduction, developmental and behavioral functions. To identify the compounds that inhibit AR signaling, MDA-kb2 AR-luc cell line (from ATCC, deposited by Wilson et al.) was used to screen the Tox21 10K compound library. MDA-kb2 AR-luc cell line is human breast carcinoma cell line that was stably transfected with a luciferase reporter gene under control of the MMTV promoter containing response elements for both androgen receptor (AR) and glucocorticoid receptor (GR).
Tox21 Assay Protocol Summary: MDA-kb2 cells were dispensed at 3,000 cells/4 uL/well of culture medium into white wall/solid-bottom 1536-well plates using a Multidrop Combi (ThermoFisher Scientific, Waltham, MA) dispenser. After the assay plates were incubated at a 37C and 0% CO2 for 5 hr, 23 nL of compounds dissolved in DMSO, positive controls or DMSO only was transferred to the assay plate by a Pintool station (Kalypsys, San Diego, CA), followed by addition of 1 uL of agonist (R1881) in culture medium using a Bioraptr Flying Reagent Dispenser (FRD) workstation (Beckman Coulter, Indianapolis, IN, USA). The plates were incubated at a 37C and 0% CO2 for 16 h. After 15.5 h incubation, 1uL of CellTiter-Fluor reagent (Promega, Madison, WI) was added using a Bioraptr FRD to each plate for measuring cytotoxicity. The fluorescence intensity was quantified on a ViewLux plate reader (PerkinElmer, Shelton, CT) following 30 min incubation at 37C and 0% CO2. For measuring luciferase reporter gene activity, 4 uL of ONE-Glo reagent (Promega) was added to each plate using a Bioraptr FRD and luminescence was quantified on a ViewLux (PerkinElmer) plate reader after 30 min incubation at room temperature.
`CCCCC(CC)COC(=O)/C=C\C(=O)OCC(CC)CCCC` (centres undefined) was tested, and the outcome was “inactive”. In the case of `Cc1ccc(C)c(C)c1`, the outcome is reported as “inactive”. In the case of `O=C1CCCCC1`, the outcome is reported as “inactive”. In the case of `CC(C)(CO)COC(=O)C(C)(C)CO`, the outcome is reported as “inactive”. In the case of `C[C@@H]1O[C@@H](OC[C@H]2O[C@@H](Oc3c(-c4ccc(O)c(O)c4)oc4cc(O)cc(O)c4c3=O)[C@H](O)[C@@H](O)[C@@H]2O)[C@H](O)[C@H](O)[C@H]1O`, the outcome is reported as “inactive”. With `Nc1nc2ncc(CNc3ccc(C(=O)N[C@@H](CCC(=O)O)C(=O)O)cc3)nc2c(=O)[nH]1` the “activity change, negative = inhibition” value was -4.12%. For `O=Nc1ccc(O)cc1`, the outcome was “inactive”. For `Cc1cc(=O)[nH]c(C(C)C)n1`, the outcome was “inactive”. For `CCCCC(CC)C(=O)OCCOCCOCCOC(=O)C(CC)CCCC` (centres undefined), the outcome was “inactive”. With `OCC1CCCO1` (centres undefined) the outcome was “inactive”. In the case of `Nc1cc(-c2ccncc2)c[nH]c1=O`, the “activity change, negative = inhibition” value is reported as -1.84%. For `Oc1ccc2ccccc2c1`, the outcome was “inactive”. With `NCCNCCNCCNCCN` the outcome was “inactive”. With `O=c1c(-c2ccc(O)cc2)coc2cc(O)ccc12` the “activity change, negative = inhibition” value was 64.4%. `C=CC(=O)OCCCCCCCC(C)C` was tested, and the outcome was “inactive”. `CCc1ccc(O)cc1` was tested, and the outcome was “inactive”. `O=C(O)c1cc(-c2ccccc2)nc2ccccc12` was tested, and the outcome was “inactive”. `CCCCCCCCCC(=O)O` was tested, and the outcome was “inactive”. `Oc1ccc(OCc2ccccc2)cc1` was tested, and the outcome was “inactive”.
